Test results reported in paper PMC6792352, “Limited Chemical Structural Diversity Found to Modulate Thyroid Hormone Receptor in the Tox21 Chemical Library” (Environmental Health Perspectives, 2019).
Where a name gives a salt, the structure may show the parent alone.

tested on: thyroid hormone receptor (endogenous TRα and TRβ); design: species or system GH3-TRE-Luc (rat pituitary); GH3-TRE-Luc luciferase reporter, antagonist mode against 1 nM T3, loss of signal, qHTS; settings: read-out: Average AC50 (uM) GH3-TRE-Antag; 24 h; antagonist

SMILES | AC50 [µM]
O=C1Nc2ccc(Cl)cc2C(c2ccccc2Cl)=NC1O (centres unmarked) [Lorazepam] | > 50
CC[C@H]1C[C@H]2[C@@H]3CCC4=CC(=O)CC[C@@H]4[C@H]3CC[C@]2(C)[C@H]1O [Oxendolone] | 21.2
COc1cc(C[C@H](C)N)c(OC)cc1C [(S)-(+)-2,5-Dimethoxy-4-methylamphetamine hydrochloride] | 49.7
O=C1CN=C(c2ccccc2)c2cc(Cl)ccc2N1 [Desmethyldiazepam] | 22.9
CSCCCN=C=S [3-(Methylthio)propyl isothiocyanate] | > 90
